# AMA1-RON2 inh: disrupts binding of P. falciparum AMA1 to RON2; Potency, µM (top dose mostly 58.2 µM), actives largely listed as inhibitors; actives 0.2% (n = 360,000); AID 720542; AlphaScreen AMA1-biotinylated RON2 peptide binding; note: nearly all actives have a fitted effect of over 45% in size
#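 AMA1 (3D7) with his tag at 25 nM final met compounds first, then biotinylated RON2 peptide at 25 nM; detection used donor plus acceptor beads, 10 µg/mL apiece, read by AlphaScreen after 30 min at room temperature.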
# HCV inhibitor: blocks hepatitis C virus; Huh7.5.1 HCVcc-Cre infection, luciferase reporter, 44 h; Potency, µM (titrated, usually from 41.8 µM), most hits filed as inhibitors; actives 3.4% (n = 340,000)
#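 1,000 cells/well; 4 h culture; + compound; + HCVcc-Cre (~0.5 moi); 44 h; luciferase substrate, RT 15 min; read 15 sec.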
# Pf growth 96h: inhibits malaria parasite growth, 96 h. P. falciparum luciferase reporter growth, 96 h. Potency, µM (doses to about 28.7 µM), most hits filed as inhibitors. actives 6.9% (n = 320,000). AID 504834
#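 Cell-based qHTS: luciferase-tagged P. falciparum in erythrocytes (2% hematocrit, 0.05% parasitemia final) incubated with compounds for 96 hours, 37 C, 5% CO2; luciferase detection reagent then added and luminescence measured.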
# Pf growth 48h: inhibits P. falciparum growth in the first generation, 48 h; P. falciparum luciferase growth in erythrocytes, 48 h; Potency, µM (series often up to 28.7 µM), most hits filed as inhibitors; actives 5.9% (n = 310,000)
#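 In quantitative HTS format, infected erythrocytes bearing luciferase-reporter parasites were treated for a single generation at 37 C. Luminescence after adding detection reagent served as the growth measure.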
# A number is an active result; i = inactive; ? = inconclusive; nt = not tested or not shown; [ ] = remark or other dose. The list is not random: actives were taken first. Their share in the collection is about 11%. Calls come from the whole dose curve; as a rule, active = well fitted curve in the direction sought with a large enough effect; inconclusive = small, poorly fitted or top-dose-only effect, or another doubt; inactive = no such curve, though single readings can be large; an effect the other way counts as inactive or inconclusive.
SMILES,AMA1-RON2 inh,HCV inhibitor,Pf growth 96h,Pf growth 48h
Cc1nc2ccccc2cc1OCc1ccc(Cl)cc1,i,7.1µM,i,i
CCN(C(=O)COC(=O)c1cc(C)n(-c2ccc(F)cc2)c1C)C1CCS(=O)(=O)C1 (stereo not given),i,i,i,?
O=C(c1ccco1)N1CCN(C(=O)c2cn(-c3ccccc3)nc2-c2ccc(F)cc2)CC1,i,?,i,i
O=C(NCc1cccnc1)c1[nH]c(C(F)(F)F)nc1-c1ccccc1,i,nt,nt,nt
O=C(N/N=C/c1cc2c(c([N+](=O)[O-])c1)OCO2)c1ccncc1,i,i,2.3µM,i
CCC(c1nnnn1Cc1ccc2c(c1)OCO2)N1CCN(c2ccc(F)cc2)CC1 (stereo not given),?,i,nt,nt
Cc1cc(C)c2c(c1)NC(c1cc3c(cc1Br)OCO3)C1CC=CC21 (stereo not given),?,?,i,13µM
COc1ccc(C(=O)NCc2nnc(SCC(=O)Nc3cc(C)on3)o2)cc1OC,i,i,i,i[1.15 µM]
CCC(/C=C1\Sc2ccc(OC)cc2N1CCO)=C\c1sc2ccc(OC)cc2[n+]1CCO,i[2.32 µM],5µM,7.4µM,0.59µM
CCn1c(SCC(=O)NCc2ccccc2)nc2c(c1=O)SC(C)C2 (stereo not given),i,i,?,i
CCN(CC)C(=O)CCSc1nnc(-c2ccco2)o1,i,i,?,i
CCN(CC)S(=O)(=O)c1cc(NC(=O)C(C)N2CC=C(c3ccccc3)CC2)ccc1C (stereo not given),i[2.32 µM],11.2µM,?,?
Cc1nc(-c2cccc(NC(=O)c3ccco3)c2)cs1,i,i,i,?
O=[N+]([O-])c1cccc(Cl)c1NCCNc1ncc(C(F)(F)F)cc1Cl,i,i,i,i
O=c1[nH]c2cc3c(cc2cc1CN(Cc1ccccc1)Cc1nnnn1Cc1ccco1)OCCO3,i,?,nt,?
CCC(=O)Nc1ccccc1Sc1ncnc2scc(-c3ccccc3)c12,i,i,4.7µM,13µM
Oc1ccccc1C1N=C(c2ccccc2)NC(c2ccccc2)=N1,i,i,1.7µM,nt
Cc1cc2nc(CCN(Cc3cccnc3)C(=S)Nc3ccccc3)[nH]c2cc1C,i,?,7.4µM,12µM
CC1CCN(CC(=O)Nc2ccccc2-c2ccccc2)CC1,i,35.5µM,?,?
CC(=O)C[C@H]1c2ccccc2S(=O)(=O)N1c1ccccc1,i,i,nt,nt
COCC(C)NC(=O)CSc1nc2ccccc2n1CCc1ccccc1 (stereo not given),i,i,10µM,i
O=[N+]([O-])c1ccc(O)c(/C=N/NC(=S)Nc2ccc(Cl)cc2Cl)c1,i,i,0.83µM,2.1µM
O=c1[nH]c(C2CCN(S(=O)(=O)c3ccc(C(F)(F)F)cc3)CC2)nc2c1nnn2Cc1cccc(F)c1,i,i,?,?
Cc1noc(C)c1S(=O)(=O)Nc1ccc(C(=O)N2CCC(C)CC2)cc1,nt,nt,i,i
CCOC(=O)C(C)Sc1nc(-c2ccccn2)ncc1OC (stereo not given),i,?,3.3µM,13µM
SMILES,AMA1-RON2 inh,HCV inhibitor,Pf growth 96h,Pf growth 48h
CCn1c(-c2cc(-c3ccc(C)cc3)nc3ccccc23)n[nH]c1=S,i,i,16.5µM,?
CCN(CC)CCN1C(=O)C(=O)/C(=C(/O)c2ccc(OC(C)C)cc2)C1c1ccncc1 (stereo not given),i,i,14.7µM,nt
C=CCNc1nc(NCc2ccccc2)c(C#N)c2c1CN(C)CC2,i,18µM,i,?
COc1ccc(CCN2C(=O)COc3ccccc3C2C(=O)NC(C)(C)C)cc1OC (stereo not given),i,nt,nt,nt
CN1CCN(c2ccc(S(=O)(=O)N3CCCCC3)cc2NC(=O)/C=C/c2ccc(OC(F)F)cc2)CC1,?,?,7.4µM,9.3µM
Cc1ccc(C)c(S(=O)(=O)NCc2ccncc2)c1,i,?,?,?
Cc1cc2oc(=O)cc(CN3CCCCC3)c2cc1C(C)C,i,?,i,7.4µM
COc1ccc(N(CC(=O)Nc2ccccc2F)S(=O)(=O)c2ccc(OC)c(OC)c2)cc1,i,?,?,i
COC(=O)c1cc(S(=O)(=O)N2CCN(c3cccc(Cl)c3)CC2)c[nH]1,i,?,?,i
O=C(Nc1ccc(S(=O)(=O)N2CCCC2)cc1)C1CCCCC1,i,i,i,i
Cc1cc(C)c(NC(=O)COC(=O)CCc2ccc(S(=O)(=O)N3CCCCC3)cc2)c(C)c1,i,i,i,i
O=C(c1ccncc1)c1ccc(N2CCN(C3CC(=O)N(Cc4ccccc4)C3=O)CC2)cc1 (stereo not given),i,?,i,?
COC(=O)c1sccc1OCc1cccc(OC)c1,i,i,?,i
O=C(CCl)NC(Cc1ccccc1)c1ccccc1 (stereo not given),i,i,10µM,?
CC(=O)Nc1cc(=O)c2cccnc2[nH]1,14µM,i,nt,nt
CC(C)Oc1cc(F)ccc1-c1cc(C(=O)NCc2ccccn2)[nH]n1,i,nt,nt,nt
CCOc1ccc(N=Nc2c(C)noc2C)cc1,i,i,?,i
O=C(Nc1ccccc1)SC1CCCCC1,i,i,nt,nt
N#CCC(=O)Nc1ccc(C(=O)OCC(=O)NC2CCCCCC2)cc1,i,i,?,?
CCN(CC)CCCN(Cc1cc2cc3c(cc2[nH]c1=O)OCCO3)C(=O)Nc1ccccc1,i,i,nt,10µM
O=C(NC1CCN(Cc2ccccc2)CC1)c1ccc2c(c1)[nH]c(=O)n2Cc1ccc(F)cc1,i,2.5µM,i,i
O=C(Cn1cc2c(n1)CCCCC2)NC1CCN(Cc2ccccc2)CC1,i,?,12µM,nt
CCn1c(-c2cc(-c3ccc(OC(C)C)cc3)nc3ccccc23)n[nH]c1=S,i,i,1.47µM,nt
FC(F)(F)c1ccc(CN2C[C@@H]3C(c4ccc(Cl)nc4)C4(c5ccccc5)CC3(C4)[C@H]2c2ccccc2)cc1 (stereo not given in full),i,i,?,11.7µM
CN(C)S(=O)(=O)c1ccc(C(=O)N2CC(=O)Nc3ccc(F)cc3C2c2ccc(F)cc2)cc1 (stereo not given),i,i,i,i
SMILES,AMA1-RON2 inh,HCV inhibitor,Pf growth 96h,Pf growth 48h
Cn1c(=O)n(C)c2cc(/C=N/n3cnnc3)ccc21,i,i,5.9µM,i
COc1ccc(S(=O)(=O)N2CCOCC2)cc1NC(=O)Cc1ccc(Cl)c(Cl)c1,i,i,i,i
CCN(CC)c1ccc(C(=O)NNC(=O)CNC(=O)c2cccs2)cc1,i,i,i,i
CCN(C(=O)CN1CCN(S(=O)(=O)c2ccccc2C(F)(F)F)CC1)c1c(N)n(Cc2ccccc2)c(=O)[nH]c1=O,i,i,?,i
Cc1ccccc1OCCCC(=O)Nc1nccs1,i,11µM,i,nt
Cc1ccc(/C=C2/SC(=S)N(CCCC(=O)Nc3ccc(O)cc3)C2=O)cc1,i,i,i,?
CCC(NC(=O)Cc1cccs1)c1ccccc1 (stereo not given),i,i,5.9µM,i
CCCN1/C(=C2/SC(=S)N(CC)C2=O)C=Cc2ccccc21,3.2µM,i,?,nt
Fc1cccc(Cn2cc(C(=S)N3CCCCC3)c3ccccc32)c1,?,i,?,11.7µM
CC1(C)NC(=O)N(CC(=O)Nc2cc(S(=O)(=O)N3CCOCC3)ccc2N2CCOCC2)C1=O,nt,nt,7.4µM,i
COc1ccc(N2CCN(CC(=O)Nc3nc(C)cs3)CC2)cc1,?,i,i,i
COc1cnc(-c2ccccn2)nc1Oc1c(C)cccc1C,i,?,0.21µM,12µM
O=C(Nc1cnc2ccccn2c1=O)c1ccc(Cl)cc1,i,i,i,i
Cc1cc2c(cc1C)NC(c1c(C)n(C)n(-c3ccccc3)c1=O)C1=C(CC(C)(C)CC1=O)N2 (stereo not given),i,i,10.4µM,?
CCOC(=O)c1c(C)oc2c1c1c(c3ccccc32)OCN(Cc2cccnc2)C1,i,6.3µM,?,?
CCCCN(C)CCNC(=O)CN1C(=O)CSc2ccc(S(=O)(=O)N3CCCC3)cc21,i,i,i,i
COc1ccccc1/C=C/C=C1\Oc2c(ccc(O)c2CN2CCN(CCO)CC2)C1=O,?,i,?,i

# Screening data: PubChem, National Center for Advancing Translational Sciences (NCATS)
